Reference: PubChem BioAssay (NCI)
Compounds without any hit were thinned out: in the full panel of roughly 79,000, 15% have a hit. Activity calls are given as the source filed them. Cut-off read from the data, not from the text of the source: active = growth inhibition above about 70%; inactive = the rest.

What was measured:
[1] = NCI Yeast Anticancer Drug Screen. Data for the rad50 strain (AID 155);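 note: 0% = growth of vehicle-only cultures of the same strain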; conditions: S. cerevisiae rad50 strain growth inhibition, active compounds read high
Method in brief: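 DNA repair mutant yeast, compound exposure, growth read-out; inhibition is taken relative to vehicle.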

[2] = NCI Yeast Anticancer Drug Screen. Data for the mec2-1 strain (AID 157); conditions: S. cerevisiae mec2-1 strain, active compounds read high
Method in brief: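 mec2-1 yeast strain, carrying an alteration in DNA damage repair or cell cycle control, was exposed to compounds; growth inhibition was measured relative to vehicle-treated controls.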

[3] = NCI Yeast Anticancer Drug Screen. Data for the sgs1 mgt1 strain (AID 161);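 note: 0% = growth of cultures given vehicle only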; conditions: S. cerevisiae sgs1 mgt1 strain, active compounds read high
Method in brief: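 Compounds are added to genetically altered yeast, and growth is compared with cultures given vehicle alone to give percent inhibition.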

[4] = NCI Yeast Anticancer Drug Screen. Data for the cln2 rad14 strain (AID 165);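 note: 0% = growth equal to vehicle treated cultures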; conditions: S. cerevisiae cln2 rad14 strain, active compounds read high
Method in brief: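 Yeast carrying cln2 and rad14 alterations (cell cycle control and DNA damage repair) were exposed to compounds. Growth inhibition was measured against vehicle-treated controls.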

[5] = NCI Yeast Anticancer Drug Screen. Data for the bub3 strain (AID 167); conditions: S. cerevisiae bub3 mutant strain, active compounds read high
Method in brief: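 In this screen, a yeast mutant lacking normal mitotic checkpoint function is challenged with compound. Relative growth versus vehicle gives the inhibition value.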

[6] = NCI Yeast Anticancer Drug Screen. Data for the mlh1 rad18 strain (AID 175); conditions: S. cerevisiae mlh1 rad18 strain growth inhibition, active compounds read high
Method in brief: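 Growth inhibition of the yeast strain was measured after compound exposure and expressed relative to vehicle-treated controls. The strain carries defined defects in DNA damage repair.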

[7] = at 5.0 µM (retest, dose inferred, filed as 0.5)
[8] = at 50.0 µM (retest, dose inferred, filed as 5.0)

Measured: growth inhibition

Nc1ccc(Cl)c2c1C(=O)c1ccccc1C2=O
active: [1]; at 50.0 µM 98.8% | [3]; at 50.0 µM 89.2% | [6]; at 50.0 µM 89.3%
inactive: [1]; [7] 40% | [1]; [8] 19% | [2]; [7] 13% | [2]; [8] 7% | [2]; at 50.0 µM 56.8% | [3]; [7] 0% | [3]; [8] 41% | [4]; [7] -4% | [4]; [8] 3% | [4]; at 50.0 µM 46.6% | [5]; [7] 0% | [5]; [8] 30% | [5]; at 50.0 µM 34.1% | [6]; [7] 13% | [6]; [8] 12%

c1ccc(CSc2nnc(SCc3ccccc3)c3[nH]cnc23)cc1
inactive: [1]; [7] -3% | [1]; [8] 33% | [1]; at 50.0 µM 61.4% | [2]; [7] -7% | [2]; [8] 38% | [2]; at 50.0 µM 46.9% | [3]; [7] -1% | [3]; [8] 45% | [3]; at 50.0 µM 46.1% | [4]; [7] -4% | [4]; [8] 23% | [4]; at 50.0 µM 56% | [5]; [7] -3% | [5]; [8] 45% | [5]; at 50.0 µM 50.1% | [6]; [7] -6% | [6]; [8] 34% | [6]; at 50.0 µM 11.9%

COC(=O)c1nnn(-c2ccc(S(N)(=O)=O)cc2)c1C(=O)c1ccc(Cl)c(Cl)c1
inactive: [1]; [7] 1% | [2]; [7] 22% | [3]; [7] 20% | [4]; [7] 19% | [5]; [7] 30% | [6]; [7] 22%
active: [1]; [8] 98% | [1]; at 50.0 µM 98.5% | [2]; [8] 99% | [2]; at 50.0 µM 98% | [3]; [8] 99% | [3]; at 50.0 µM 98.2% | [4]; [8] 98% | [4]; at 50.0 µM 96% | [5]; [8] 99% | [5]; at 50.0 µM 94.8% | [6]; [8] 99% | [6]; at 50.0 µM 98.3%

C[C@]12C[C@H](c3ccccc3)Nc3ccccc3N1C(c1ccccc1)=NO2
inactive: [1]; [7] 0% | [1]; at 50.0 µM 64.5% | [2]; [7] -13% | [2]; at 50.0 µM 59.7% | [3]; [7] 21% | [4]; [7] 9% | [4]; at 50.0 µM 54.4% | [5]; [7] 6% | [5]; at 50.0 µM 67.4% | [6]; [7] -8%
active: [1]; [8] 83% | [2]; [8] 80% | [3]; [8] 80% | [3]; at 50.0 µM 81.5% | [4]; [8] 74% | [5]; [8] 87% | [6]; [8] 88% | [6]; at 50.0 µM 71%

O=C(O)c1ccc2c(c1)CCCC2
inactive: [1]; [7] -154% | [1]; [8] -116% | [1]; at 50.0 µM 16.2% | [2]; [7] -55% | [2]; [8] -53% | [2]; at 50.0 µM 6.3% | [3]; [7] -66% | [3]; [8] -58% | [3]; at 50.0 µM 9.5% | [4]; [7] -60% | [4]; [8] -61% | [4]; at 50.0 µM 52% | [5]; [7] -75% | [5]; [8] -70% | [5]; at 50.0 µM -12.9% | [6]; [7] -143% | [6]; [8] -101% | [6]; at 50.0 µM 21.4%

CN(C)CCOC(=O)c1ccccc1
inactive: [1]; [7] 3% | [1]; at 50.0 µM 49.4% | [2]; [7] -6% | [2]; [8] 42% | [2]; at 50.0 µM 22.4% | [3]; [7] -2% | [3]; [8] 60% | [3]; at 50.0 µM 24% | [4]; [7] 0% | [4]; at 50.0 µM 27.1% | [5]; [7] -7% | [5]; at 50.0 µM 37.2% | [6]; [7] 2% | [6]; at 50.0 µM 42.2%
active: [1]; [8] 88% | [4]; [8] 81% | [5]; [8] 71% | [6]; [8] 78%

O=c1sc(=S)[nH]c2ccccc12
inactive: [1]; [7] -3% | [1]; [8] 10% | [2]; [7] 6% | [2]; [8] 43% | [2]; at 50.0 µM 69.1% | [3]; [7] 3% | [3]; [8] 41% | [4]; [7] -4% | [4]; [8] 3% | [5]; [7] -1% | [5]; [8] 7% | [5]; at 50.0 µM 67.5% | [6]; [7] 16% | [6]; [8] 31%
active: [1]; at 50.0 µM 76.8% | [3]; at 50.0 µM 78.9% | [4]; at 50.0 µM 71.5% | [6]; at 50.0 µM 72.2%

O=C(C[n+]1cccc2ccccc21)c1ccc(-c2ccc(C(=O)C[n+]3cccc4ccccc43)cc2)cc1
inactive: [1]; [7] 3% | [1]; [8] 32% | [1]; at 50.0 µM 62.2% | [2]; [7] 50% | [2]; [8] 23% | [2]; at 50.0 µM 50% | [3]; [7] 2% | [3]; [8] 36% | [3]; at 50.0 µM 46.5% | [4]; [7] 2% | [4]; [8] 24% | [4]; at 50.0 µM 31.9% | [5]; [7] 1% | [5]; [8] 44% | [5]; at 50.0 µM 45.6% | [6]; [7] 4% | [6]; [8] 53%
active: [6]; at 50.0 µM 86.3%

CCO/C=C1N=C(/C=C/c2ccc(Cl)cc2)OC/1=O
inactive: [1]; [7] 5% | [1]; [8] 31% | [1]; at 50.0 µM 28.4% | [2]; [7] 7% | [2]; [8] 13% | [2]; at 50.0 µM 32.8% | [3]; [7] 14% | [3]; [8] 19% | [3]; at 50.0 µM 47% | [4]; [7] 8% | [4]; [8] 43% | [4]; at 50.0 µM -38.7% | [5]; [7] 14% | [5]; [8] 29% | [5]; at 50.0 µM 22.6% | [6]; [7] 1% | [6]; [8] 25% | [6]; at 50.0 µM 40.8%

O=C(CCc1ccccc1)OCC1OC(OC(=O)CCc2ccccc2)C(OC(=O)CCc2ccccc2)C(OC(=O)CCc2ccccc2)C1OC(=O)CCc1ccccc1 (stereo not given)
inactive: [1]; [7] 1% | [1]; [8] 4% | [1]; at 50.0 µM 25.6% | [2]; [7] 0% | [2]; [8] -2% | [2]; at 50.0 µM 21.4% | [3]; [7] -3% | [3]; [8] -22% | [3]; at 50.0 µM 19.7% | [4]; [7] 0% | [4]; [8] -1% | [4]; at 50.0 µM -0.4% | [5]; [7] 2% | [5]; [8] 1% | [5]; at 50.0 µM -6.35% | [6]; [7] -3% | [6]; [8] 3% | [6]; at 50.0 µM 45.4%
